Structures can show the parent of a compound that is named as a salt. ± gives the standard deviation of the averaged measurements. The campaign covered roughly 1,000 compounds. About 15 (2%) showed an effect of 50% or more. The list comes from a sample in which strong results are over-represented; it also holds similar structures and randomly drawn compounds.

This assay relates to HFF. In words: uninfected host cell viability relative to vehicle control; higher = less host cell toxicity. As to conditions: 5 µM; 72 h; oxygen 21 %.
Turning to `C[C@H]1CCC/C=C/[C@@H]2C[C@H](O)C[C@H]2[C@H](O)/C=C/C(=O)O1` [Brefeldin A], the “uninfected host cell viability” value turned out to be 45.4 ± 4%.
For the compound `Oc1ccc2c3c1O[C@H]1c4[nH]c5c(c4C[C@@]4(O)[C@@H](C2)N(CC2CC2)CC[C@]314)C[C@@]1(O)[C@H]2Cc3ccc(O)c4c3[C@@]1(CCN2CC1CC1)[C@H]5O4` [nor-Binaltorphimine dihydrochloride], the “uninfected host cell viability” value stood at 85.23 ± 0.22%.
As for `c1ccc2c(c1)[I+]c1ccccc1-2` [Diphenyleneiodonium chloride], the figure is 30.8 ± 3.4%; as for `COC1(C[S@+]([O-])c2ccccc2)CCN(CCc2c[nH]c3ccc(F)cc23)CC1`, 80.8 ± 2.7%; as for `CCOC(=O)c1ncc2[nH]c3ccc(OCc4ccccc4)cc3c2c1COC`, 103 ± 4.4%.
As for `O=[N+]([O-])c1cc(O)c(O)c([N+](=O)[O-])c1`, the figure is 95.7 ± 4.9%.
Then `C[C@@]12C(=O)OC(=O)[C@]1(C)[C@H]1CC[C@@H]2O1` [Cantharidin], with 19.7 ± 1.6%; and `C[C@@H](N)Cc1cnc[nH]1` [(R)-(-)- α-Methylhistamine dihydrobromide], with 89.841 ± 0.031%; and `O[C@H]1[C@H](O)[C@@H](O)CN2CC[C@H](O)[C@H]12` [Castanospermine], with 82.95 ± 0.65%.
On to `NCCc1c[nH]c2ccc(C(N)=O)cc12` [5-Carboxamidotryptamine maleate], for which the “uninfected host cell viability” value came out at 91.33 ± 0.078%.
Turning to `CC(C)NCC(O)c1ccc(N)c(C#N)c1` (stereo not given) [Cimaterol], the “uninfected host cell viability” value is 84.5 ± 2.1%.
Then `O=C1NC(=O)c2c1c1c3ccccc3n3c1c1c2c2ccccc2n1[C@H]1CC[C@@H]3O1`, with 39.2 ± 11%; and `NC1(c2ccccc2Cl)CCCCC1=O` (stereo not given) [Norketamine hydrochloride], with 97.41 ± 0.47%; and `CN1Cc2ccccc2[C@@H]2c3cccc4[nH]cc(c34)C[C@H]21`, with 86.3 ± 3.7%.
As to `N[C@H](C(=O)O)c1cc(O)no1` [Ibotenic acid], the “uninfected host cell viability” value worked out at 85 ± 3.7%.
As for `CC(C)C[C@@H](N)C1(c2ccc(Cl)cc2)CCC1`, the figure is 91.72 ± 0.29%.
As for `NC(=S)N/N=C/c1coc2ccccc2c1=O.[Cl][Cu][Cl]`, the figure is 98.2 ± 1.8%; as for `N#Cc1ccc(N2CCN(C(=O)COc3ccc4[nH]cc(CCN)c4c3)CC2)cc1` [Donitriptan hydrochloride], 98.31 ± 0.13%; as for `Cc1[nH]c2ccc(Cl)cc2c1C1=CCNCC1`, 75.1 ± 2%.
For `Oc1ccc2c3c1O[C@H]1c4[nH]c5ccccc5c4C[C@@]4(O)[C@@H](C2)N(CC2CC2)CC[C@]314` [Naltrindole hydrochloride], the “uninfected host cell viability” value was 81.09 ± 0.49%.
Consider `O=C1/C(=C/c2ccccc2)C[C@@]2(O)[C@H]3Cc4ccc(O)c5c4[C@@]2(CCN3CC2CC2)[C@H]1O5` [BNTX maleate], for which the “uninfected host cell viability” value is 22.2 ± 1.1%.
As to `CC(=O)[C@H]1CC[C@H]2[C@@H]3CC[C@H]4C[C@](C)(O)CC[C@]4(C)[C@H]3CC[C@]12C` [Ganaxolone], the “uninfected host cell viability” value was 95 ± 1.5%.
As for `CCN(CC)CCO[C@H]1CC[C@@]2(C)C(=CC[C@@H]3[C@@H]2CC[C@]2(C)C(=O)CC[C@@H]32)C1`, the figure is 104 ± 3.5%; as for `c1ccc(CC(c2ccccc2)N2CCCCC2)cc1` (racemic) [(±)-1-(1,2-Diphenylethyl)piperidine maleate], 89.8 ± 6.6%; as for `O=C1NC(=O)c2c1c1c3ccccc3[nH]c1c1[nH]c3ccccc3c21` [Arcyriaflavin A], 83.56 ± 0.33%.

The record behind these values is the supplement of paper PMC4894684.
